# Shown are actives, neighbours in structure and some others; about 2.4% of the full set was active somewhere.
# D2 antagonist = antagonists of human D2 dopamine receptor | inhibition, % at 10 µM | HEK293 TREx D2 cells, calcium flux, dopamine EC80 | P14416 | AID 485344 | 340,000 compounds, 2% hits; in the data active = inhibition above about 30%; inactive = below that, where a call was filed; also: 0% is about no effect
# Target sequence (P14416 whole entry, looked up): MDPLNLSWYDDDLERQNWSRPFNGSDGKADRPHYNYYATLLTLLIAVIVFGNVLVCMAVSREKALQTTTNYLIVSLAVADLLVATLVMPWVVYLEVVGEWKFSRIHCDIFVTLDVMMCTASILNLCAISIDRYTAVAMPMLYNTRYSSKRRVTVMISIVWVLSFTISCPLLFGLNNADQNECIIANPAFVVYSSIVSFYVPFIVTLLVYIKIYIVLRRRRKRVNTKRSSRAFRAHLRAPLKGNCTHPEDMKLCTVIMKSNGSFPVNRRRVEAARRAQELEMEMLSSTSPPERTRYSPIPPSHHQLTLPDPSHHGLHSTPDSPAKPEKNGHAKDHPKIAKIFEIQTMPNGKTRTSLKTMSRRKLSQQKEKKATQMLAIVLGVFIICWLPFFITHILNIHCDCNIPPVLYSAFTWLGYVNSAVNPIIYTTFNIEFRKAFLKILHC
#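 Dopamine at EC80 is the agonist stimulus; test compounds precede it by 180 s. Calcium flux read kinetically in a force-coupled, inducible HEK293 T-REx D2 cell line.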
# D2 ag-1 = human D2 receptor agonism in beta-arrestin assay; activation, % (concentration not given with the values); P14416; 360,000 compounds, 0.084% hits; DiscoveRx PathHunter D2 beta-arrestin, luminescence, 90 min; 100% = 57 uM dopamine signal; in the data active = activation above about 40%; inconclusive = between about 15% and that limit
#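 DiscoveRx PathHunter D2 beta-arrestin cells (2,100/well) attached overnight, then compound-stimulated 90 min at 37 C in HBSS/10 mM HEPES/0.1% Tween-20 buffer; beta-galactosidase complementation read by luminescence after 1 h at ambient temperature. Dopamine 57 uM final (EC100) as control.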
# D2 PAM-1 = D2 dopamine receptor (human) potentiation | potentiation, % at 10 µM | P14416 | 340,000 compounds, 0.34% hits | HEK293 T-REx D2, calcium flux, EC20 dopamine potentiation;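 active = potentiation over 3 SD above the plate norm, cut at about 30% in these data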; also: 0% is about no effect
#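 Tetracycline-induced Hek293 Trex D2 cells, force-coupled to calcium, loaded with no-wash calcium dye. Compound added with 180 s kinetic read for agonism, then EC20 dopamine and a further 180 s read for potentiation.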
# D2 ag-2 = activates the human D2 dopamine receptor; P14416; HEK293 T-REx D2 cells, calcium flux agonist mode; activation, % at 2 µM; 340,000 compounds, 0.53% hits; AID 485358;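 active = activation over 3 SD above normal in the single-dose calcium agonist read, cut at about 30% in these data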; also: 0% is about no effect
#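 Calcium-flux readout, 1 cycle/sec over 180 s following compound pin transfer, in inducible HEK293 Trex D2 cells (force-coupled); dopamine controls included. Positive calcium responses during this window marked compounds as potential agonists.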
# D2 PAM-2 = positive allosteric modulators of human D2 dopamine receptor. 360,000 compounds, 0.23% hits. potentiation, % (test concentration not listed). P14416. DiscoveRx D2 beta-arrestin cells, luminescence, 90 min; 100% = 57 uM dopamine signal. AID 624464; in the data active = potentiation above about 50%; inconclusive = mostly about 30% to 49%
#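 D2 cells co-treated with compound plus 50 nM dopamine (EC20) for 90 min at 37 deg C to detect potentiation. Beta-arrestin recruitment was read as enzyme-fragment luminescence after 1 h at ambient temperature. Full response was set by 57 uM dopamine.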
# An asterisk follows results filed as active; u = inconclusive; x = no result given; ! = repeats disagree.
SMILES,D2 antagonist,D2 ag-1,D2 PAM-1,D2 ag-2,D2 PAM-2
COc1ccccc1C(=O)Nc1ccnn1C1CCN(CCCC2CCCC2)CC1,31*,2,-10,0,-34
O=[N+]([O-])c1nn(-c2ccc3c(c2)OCCO3)n(O)c1=NCCCO,4,u,0,0,73*
Cc1c(OCc2nn[nH]n2)ccc2c(-c3ccccc3)cc(=O)oc12,-7,-2,11,0,-2
CC1=CC(C)(C)N(C(=O)CN2C(=O)CCC2=O)c2ccc(C)cc21,30*,-2,11,-1,-2
Cc1cc(C)nc(Sc2c(C)n[nH]c2C)n1,32*,1,-3,1,-9
Cc1ccc(C(=O)O/N=C2\CCSc3ccc(C)cc32)cc1,-4,-3,0,0,0
O=C(Oc1ccccc1C(=O)N1CCOCC1)c1cccc(Br)c1,47*,0,3,0,-12
CCOc1ccc(-c2nonc2NC(=O)COc2ccc(C)c(C)c2)cc1OCC,x,x,4,x,x
CCc1ccccc1NC(=O)Nc1cc(C(=O)NCc2ccc(C)cc2)ccc1N1CCCC1,x,x,9,-4,x
CCOC(=O)c1cccc(NC(=O)CCc2c(C)nn(-c3ccc(N4CCCCC4)nn3)c2C)c1,x,x,-2,1,x
Cc1ccccc1CNC(=O)c1cnc2sc(N3CCOCC3)nn2c1=O,x,x,-11,1,x
CCOc1ccc(CNC(=O)C2CCCN(S(=O)(=O)c3ccc4c(ccn4C)c3)C2)cc1 (stereo unspecified),x,x,-1,x,x
Cc1coc2c1c(C)cc1oc(=O)c(CC(=O)NCCCCCC(=O)O)c(C)c12,2,1,46*,0,7
Cc1ccc(CN(Cc2ccco2)C(=O)c2oc3c(C)c(C)ccc3c2C)cc1,x,x,1,0,x
Cc1ccc(-n2ncc(C#N)c2/N=C/N2CCN(C)CC2)cc1,37*,-3,-26,0,-45
COc1ccc(S(N)(=O)=O)cc1-c1nnc2c3ccccc3c(C)nn12,30*,1,-3,0,0
Cc1ccc(Cl)cc1NC(=O)CC1Sc2ccccc2NC1=O (stereo unspecified),x,x,0,2,x
CCC1CCCCN1CCCCOc1cccc(Cl)c1 (stereo unspecified),55*,-1,-25,0,-16
Cc1nc2sc(C(c3ccccc3)N3CCN(C)CC3)c(O)n2n1 (stereo unspecified),47*,0,0,-1,-5
N#Cc1c(NCCO)nc(NCc2ccccc2)c2c1CCN(Cc1ccccc1)C2,-16,1,-6,0,-1
c1ccc(-c2csc3ncnc(N4CCN(Cc5ccc6c(c5)OCO6)CC4)c23)cc1,-6,-2,-14,0,-19
O=C(CCn1c(=O)sc2ccccc21)NCCC1=CCCCC1,37*,-2,-40,-3,-19
Oc1ccc(CN2CCc3ccccc3C2)c2cccnc12,65*,-10,-27,-1,-30
Cc1cc(NC(=S)NC(=O)c2ccccc2)ccc1-c1cc2ccccc2oc1=O,63*,1,-9,-1,-1
COc1cc(OC)cc(C(=O)NC2CC(C)(C)NC(C)(C)C2)c1,82*,-1,18,-2,-14
SMILES,D2 antagonist,D2 ag-1,D2 PAM-1,D2 ag-2,D2 PAM-2
COc1ccc2c(c1)CC(C(=O)NCCCN1CCN(c3ccccc3F)CC1)CO2 (stereo unspecified),x,x,-25,x,x
COc1ccc(S(=O)(=O)Nc2cc3c(cc2N2CCOCC2)n(C)c(=O)n3C)cc1,x,x,-5,-1,x
COCCn1c(=S)[nH]c2cc(C(=O)NC(C)C)ccc2c1=O,2,-2,20,0,13
CCCC(=O)Nc1nnc(SCc2cc(=O)c3cc(C)ccc3[nH]2)s1,x,x,4,0,x
COc1ccc(N(C(=O)c2ccccc2OC(C)=O)C(C)C2CC2)cc1 (stereo unspecified),30*,-2,-25,-1,-4
O=C1/C(=C/c2cccc(Cl)c2)SC(=S)N1CCC(=O)N1CCCCC1CCO (stereo unspecified),17,6,-13,1,-11
Cc1csc(SC(C)C(=O)Nc2ccc(Cl)cn2)n1 (stereo unspecified),43*,-4,-17,-1,-16
CCCCOc1ccc(CNC(=O)c2cnc3sc(N4CCCC4)nn3c2=O)cc1,x,x,4,0,x
CCCCn1c(Nc2ccccc2)nc2ccccc21,36*,1,-13,0,-8
Cc1ccc(S(=O)(=O)N(C)C)cc1NC(=S)NC12CC3CC(CC(C3)C1)C2,78*,-3,-24,0,-8
Cc1ccc(NC(=O)C2CCN(S(=O)(=O)c3c(C)noc3/C=C/N(C)C)CC2)cc1,-29,-1,4,1,-12
COc1cccc(N2CCN(C3OC(=O)c4ccccc43)CC2)c1 (stereo unspecified),30*,0,4,-2,-1
N#CC(C#N)=C1SC(=Nc2ccccc2)C(=Nc2ccccc2)N1c1ccccc1,x,0,x,x,-36
CC(C)(C)CC(C)(C)n1nnnc1N,x,2,x,x,4
CCn1c(SCc2ccc([N+](=O)[O-])cc2)nnc1C(C)NC(=O)c1ccc(C)cc1 (stereo unspecified),-5,-1,-5,0,-7
CC(C)[C@H]1CN=C2N(C[C@H](C)NC(=O)CCC3CCCCC3)[C@H](Cc3ccc(O)cc3)CN21,77*,1,-23,0,-24
O=C(c1cc(-c2ccc(Cl)cc2Cl)on1)N1CCN(C(=O)c2ccco2)CC1,-1,-1,49*,1,-7
CCOC(=O)c1cccnc1SCc1cc(=O)n2ccccc2n1,7,1,3,-1,-8
CC(C)c1ccc(N(C(=O)CNC(=O)c2ccco2)C(C(=O)NC2CCCC2)c2ccncc2)cc1 (stereo unspecified),31*,-6,-10,0,-14
NNc1nc(-c2ccccc2Cl)nc2sc3c(c12)CCCC3,-7,u,13,0,53*
CCOC(=O)/C(=C/C=C1\Sc2cc(C)c(C)cc2N1CC)C(C)=O,29,6,31*,84*,-12
Cc1ccc(S(=O)(=O)N2CCC(C(=O)OCC(=O)N(C)C3CCCCC3)CC2)cc1C,22,-1,4,-1,28
CCOc1ccc(/C=N/OCC(=O)NCc2ccc3c(c2)OCO3)cc1OC,32*,1,-8,-1,-18
CCc1noc(C)c1C(=O)NNC(=O)c1ccc(Br)cc1,37*,-6,-2,0,-2
COc1ccc(Cc2nc(-c3ccccn3)no2)cc1,34*,-2,5,1,-1
CN(C(=O)CSc1nnc(-c2ccccc2)n1C)C1CCS(=O)(=O)C1 (stereo unspecified),9,-2,4,-1,0
CC(=O)c1cccc(NC(=S)N2CCC(Cc3ccccc3)CC2)c1,8,-2,-8,0,-17

# Compound activity from PubChem BioAssay.
